Source: PubChem BioAssay (NCI)
Where “and” joins values, the source holds several entries; their conditions need not be identical. Equal entries are not always repeated. The panel holds about 83,000 compounds, 20% with a hit somewhere; the sample as a whole holds those more often.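 Results are percent growth after 48 hours of single-concentration exposure. 100 means growth as in untreated cells, lower positive values show inhibition; negative values down to -100 show cell death.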 Calls of active or inactive are those of the source. The calls were made as follows: active = growth percent below 10; inactive = the rest.

tested on: MCF7 breast; experiment: NCI-60 one-dose screen, 48 h (100 = growth as untreated, 0 = no growth, -100 = all killed); conditions: 10 µM unless noted

| Structure (SMILES) | growth |
| --- | --- |
| COC(=O)c1ccccc1Cl | 99.6% (inactive) |
| CCC(C)NC(=O)c1ccccc1C (centres undefined) | 90.7% (inactive) |
| COc1ccc(CCl)c(C)c1OC | 103% (inactive) |
| Cc1c(Cl)cc(Cl)c(N)c1Cl | 98.6% (inactive) |
| O=C1CCC(=O)N1CC1CC2CCC1C2 (centres undefined) | 99% (inactive) and 95.9% (inactive) |
| O=C(O)c1ccc2c3ccc(C(=O)O)c4c(C(=O)O)ccc(c5ccc(C(=O)O)c1c25)c43 | 93.3% (inactive) |
| Cc1onc(-c2c(F)cccc2Cl)c1-c1ncc(-c2ccc(Cl)cc2)o1 | 61.9% (inactive) and 20.5% (inactive) |
| CCCCCc1cc[n+](CC(=O)c2ccccc2)cc1 | 104% (inactive) and 93.7% (inactive) |
| C(=N\OCCc1ccccc1)/c1ccccn1 | 92.9% (inactive) and 105% (inactive) |
| COc1cc([C@@H]2c3cc4c(cc3[C@H](O)[C@H]3COC(=O)[C@@H]23)OCO4)cc(OC)c1OC | 18.4% (inactive) and 5.61% (active) |
| COc1ccc(/C=N/NC(N)=S)cc1 | 103% (inactive) |
| N=c1sc2ccccc2n1CC(=O)O | 99% (inactive) |
| O=C(O)/C=C/C=C/c1ccccc1 | 92.9% (inactive) and 94.4% (inactive) |
| CC(C)(C)OC(=O)CC1(O)CCCCC1 | 101% (inactive) |
| Cc1nc(Nc2ccc(Cl)cc2)c2cnn(-c3ccccc3)c2n1 | 88.2% (inactive) |
| CC(=O)Oc1cc(C)c(OC(C)=O)c(C)c1C | 91.3% (inactive) |
| CCC(C)(O)CCC(C)(O)CC (centres undefined) | 92.4% (inactive) |
| Clc1ccc2sc(-c3ccccc3)nc2c1 | 61.2% (inactive) |
| Cc1ccc([N+](=O)[O-])cc1Br | 97.6% (inactive) |
| COCCCNC1=C(C#N)C(=O)NC(c2cccs2)S1 (centres undefined) | 89.6% (inactive) |

| Structure (SMILES) | growth |
| --- | --- |
| OCCSc1ccc(Cl)cc1 | 106% (inactive) and 89.3% (inactive) |
| Nc1[nH][nH]c(=O)c1N=Nc1ccccc1 | 92.9% (inactive) and 94.5% (inactive) |
| CS(=O)(=O)c1nsc(N)n1 | 99.8% (inactive) |
| Cc1cc(Cl)nc(Nc2ccccc2)n1 | 93.7% (inactive) |
| O=C(O)C1CSCN1 (centres undefined) | 95.4% (inactive) |
| C/C=C(/C(=O)NC(N)=O)C(C)C | 94% (inactive) |
| O=[N+]([O-])c1ccc(NC(c2ccccc2)c2ccc3cccnc3c2O)cc1 (centres undefined) | 17.3% (inactive) |
| CCCCC/C(C)=N\NC(N)=S | 19.6% (inactive) |
| CC(C)(C)C1CCC(=NO)CC1 (centres undefined) | 83.9% (inactive) |
| CCOC(C)=N | 104% (inactive) |
| CN(C)C(=S)N(C)C | 107% (inactive) |
| NNC(=O)Nc1ccccc1 | 89.3% (inactive) |
| COC(=O)c1cc(C(=O)OC)cc([N+](=O)[O-])c1 | 98% (inactive) |
| OCCS | 94.1% (inactive) |
| COc1ccc(/C=N/Nc2nc3ccccc3s2)cc1 | 61.1% (inactive) |
| Cc1cc(O)c(C(C)C)cc1N=O | 90.8% (inactive) and 94.9% (inactive) |
| O=C(c1ccccc1)C1(Br)CCCCC1 | 96% (inactive) |
| COc1ccc2oc3c(ccc[n+]3C)c(=O)c2c1 | 100% (inactive) |
| CCCC(=O)Oc1ccc(CC)cc1 | 92.4% (inactive) |
